M4 PAM = positive allosteric modulators of human muscarinic M4 receptor; CHO-K1 hM4/Gqi5, Fluo-8 calcium fluorescence, ACh EC20; 0% = ACh EC20, 100% = maximal ACh; activation, % at 3 µM; 0.4% of 360,000 active;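 active = activation above its plate's cutoff, the mean activation of sample wells plus 3 SD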
Target sequence (P08173 whole entry, looked up): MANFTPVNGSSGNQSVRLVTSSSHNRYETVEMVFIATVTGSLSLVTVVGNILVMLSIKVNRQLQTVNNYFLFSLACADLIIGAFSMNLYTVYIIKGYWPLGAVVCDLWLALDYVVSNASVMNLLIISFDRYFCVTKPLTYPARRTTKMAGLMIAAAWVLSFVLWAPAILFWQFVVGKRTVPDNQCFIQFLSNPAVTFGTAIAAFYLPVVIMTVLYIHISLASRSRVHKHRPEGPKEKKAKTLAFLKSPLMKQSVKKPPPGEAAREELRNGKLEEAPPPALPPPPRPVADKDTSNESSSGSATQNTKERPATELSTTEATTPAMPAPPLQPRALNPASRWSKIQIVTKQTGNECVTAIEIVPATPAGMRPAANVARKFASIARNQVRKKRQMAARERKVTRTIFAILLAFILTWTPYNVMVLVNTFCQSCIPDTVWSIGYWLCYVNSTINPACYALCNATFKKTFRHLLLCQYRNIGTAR
CHO-K1 Ca ag = nonselective activator or artifact in parental CHO-K1 cells; activation, % at 3 µM; Fluo-8 calcium fluorescence; scaled to maximal ATP response, vehicle zero; 0.48% of 360,000 active; AID 602248; in the data active = activation above about 15%;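 note: untransfected CHO-K1 host cells lacking M1 receptor as counterscreen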
CHRM4 agonist = CHRM4 agonism in calcium assay; P08173; CHO-K1 hM4/Gqi5, Fluo-8 calcium fluorescence; vehicle 0%, full acetylcholine response 100%; activation, % at 3 µM; 0.14% of 360,000 active;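 active = activation above the run mean over all test wells plus 3 SD, cut at about 32% in these data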;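 note: peak over basal fluorescence ratio per well then scaled between controls; 0% = DMSO wells and 100% = acetylcholine at EC100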
CHO-K1 Ca antag = nonselective inhibitor or artifact in parental CHO-K1 cells | ATP-induced calcium, Fluo-8 fluorescence | inhibition, % at 3 µM | 0.6% of 360,000 active;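 active = inhibition above a per-plate cutoff, the plate's mean sample inhibition plus 3 SD, cut at about 24% in these data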;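 note: 0% = DMSO plus EC80 ATP and 100% = DMSO alone without ATP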
CHO-K1 Ca PAM = counter-screen for M1 PAMs: effect in parental CHO-K1 cells; ATP EC20, Fluo-8 calcium fluorescence; 0% at ATP EC20, 100% at ATP max; activation, % at 3 µM; 0.02% of 360,000 active; AID 602247;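 active = activation above the run cutoff, the mean activation of all test compounds plus 3 SD, cut at about 40% in these data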;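 note: peak over basal fluorescence ratio in a 140 s read after ATP addition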
M4 antag = CHRM4 antagonism in calcium assay. inhibition, % at 3 µM. P08173. 0.73% of 360,000 active. CHO-hM4 cells, ACh EC80, Fluo-8 calcium fluorescence. AID 624125;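 active = inhibition above its plate's cutoff, the mean inhibition of sample wells plus 3 SD, cut at about 27% in these data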;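 note: 0% = acetylcholine EC80 with DMSO and 100% = DMSO without agonist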
* = called active by the depositor. Hits are enriched below; roughly 2% of the tested compounds scored in any of these assays.

SMILES | M4 PAM | CHO-K1 Ca ag | CHRM4 agonist | CHO-K1 Ca antag | CHO-K1 Ca PAM | M4 antag
COc1ccc(Cc2nnc(NC(=O)c3ccc(F)cc3)s2)cc1OC | -5 | 0 | 0 | 29* | -18 | 3
CCN(CC)S(=O)(=O)c1ccc(OC)c(NC(=O)/C=C/c2ccco2)c1 | 11 | 1 | 3 | -12 | 10 | -2
COc1ccc(CCC(C)N2CCC(CO)(Cc3ccccc3)CC2)cc1 (centres undefined) | -10 | 3 | 4 | -5 | 15 | 33*
CCOC(=O)C(=O)Nc1ccc(OC)c(Cl)c1 | 23* | 2 | 2 | -21 | 26 | -3
O=c1/c(=C/c2cccc3ccccc23)sc2ncnn12 | -1 | 0 | 0 | 28* | -8 | 3
CC(C)NC(=O)c1ccc(NC(=O)CC2SC(N3CCCC3)=NC2=O)cc1 (centres undefined) | 14 | 0 | 0 | -12 | -2 | -8
Cc1[nH]c2c(C)cccc2c1CCNC(=O)c1ccc2c(c1[N+](=O)[O-])C(=O)c1ccccc1C2=O | -10 | 0 | 2 | 12 | 6 | 29*
COc1ccc(N2CCN(C(=O)c3ccc(C)c(Cl)c3)CC2)cc1 | 10 | 0 | 1 | 29* | -3 | 2
COc1ccccc1CNc1nc(NCc2ccccc2F)c2sccc2n1 | -9 | 17* | 15 | 28* | 5 | 24
CCN1CCN(S(=O)(=O)c2ccc(S(=O)(=O)N(CC)Cc3ccccc3)cc2)CC1 | -14 | 22* | 3 | 6 | 10 | 10
Cc1c(C2(O)CCCCC2)[nH]c2cc(C(F)(F)F)ccc12 | -19 | 2 | 11 | -17 | 21 | 33*
Cc1cnc(NC(=O)COc2ccccc2)s1 | -1 | 0 | 0 | 25* | -9 | 9
CCCc1c(C(=O)N/N=C/C(C)=C/c2ccco2)nnn1-c1nonc1N | 8 | 1 | 2 | 1 | 17 | -7
Cn1ccc2c(N3CCCCCC3)cc3c(c21)C1CCC3C1 (centres undefined) | -9 | 1 | 1 | 6 | 13 | 1
CCc1c(C)nc(SCC(N)=O)c(C#N)c1C | 0 | 1 | 1 | -10 | 26 | -1
CC(=O)Nc1ccc(OCC(O)CN2C(C)CCCC2C)cc1 (centres undefined) | -3 | 0 | 0 | 32* | -15 | 15
CCCN(CC(=O)Nc1ccccc1C)C(=O)C1CCN(C(=O)Nc2ccccc2)CC1 | 21* | 1 | 2 | -1 | -4 | -19
CCn1c2ccccc2c2nc3cc(C(=O)O)ccc3nc21 | -10 | 1 | 1 | 24* | -15 | 8
O=C(NCc1ccccc1)C(C(=O)c1ccc(F)cc1)n1ccccc1=O (centres undefined) | -1 | 0 | 0 | -14 | 18 | -1
CN(C)C(C)(C)C#CCCCCC#CC(C)(C)N(C)C | 3 | 1 | 1 | -10 | 19 | 12
Cc1nc2sccn2c(=O)c1S(=O)(=O)NCc1ccccc1 | 5 | -1 | -1 | 25* | -3 | -18
Cc1ccc(CN2C(=O)C(F)(F)Oc3ccc(C)cc32)cc1 | 1 | -1 | -1 | -5 | -3 | 5
Fc1ccc(C2CCCN2Cc2nc(Cc3ccccc3)no2)cc1 (centres undefined) | -7 | 0 | -1 | -6 | 2 | 13
COC(=O)c1ccccc1-c1ccc(C=O)o1 | 10 | 0 | 2 | 3 | 6 | 9
O=C(CCl)N1CCCC1c1ccc2c(c1)OCCO2 (centres undefined) | -2 | 0 | 0 | -8 | -5 | 6
CCCCC(CC)C(=O)Nc1cc(=O)[nH]c2nc3ccccc3n12 (centres undefined) | 0 | 0 | 0 | 12 | -1 | -7
Cc1ccc(S(=O)(=O)Oc2ccc(/C=C(/NC(=O)c3ccccc3)C(=O)Nc3ccccc3)cc2)cc1 | -10 | 2 | 3 | 1 | 14 | 28*
CN1CCN(CCC(=O)N2c3ccccc3Sc3ccc(C(F)(F)F)cc32)CC1 | -11 | 1 | 3 | -12 | -5 | 12

Compound activity: PubChem BioAssay, The Scripps Research Institute Molecular Screening Center
